Assay results as given in article PMC7862700, “An all-to-all approach to the identification of sequence-specific readers for epigenetic DNA modifications on cytosine”.

target: T1, ETS2 (Homo sapiens, UniProt P15036 1-469); assay: DAPPL (digital affinity profiling via proximity ligation, sequencing); 10 mM Tris-HCl pH 7.5, 50 mM NaCl, 1 mM DTT, 4% glycerol, room temperature, 30 min; GST-TFs on glutathione beads, 16-mer random dsDNA library, 0.1% formaldehyde crosslink after washing; high values mean tight binding; settings: protein: recombinant; tags: N-terminal GST; dsDNA, one strand shown
T1 sequence: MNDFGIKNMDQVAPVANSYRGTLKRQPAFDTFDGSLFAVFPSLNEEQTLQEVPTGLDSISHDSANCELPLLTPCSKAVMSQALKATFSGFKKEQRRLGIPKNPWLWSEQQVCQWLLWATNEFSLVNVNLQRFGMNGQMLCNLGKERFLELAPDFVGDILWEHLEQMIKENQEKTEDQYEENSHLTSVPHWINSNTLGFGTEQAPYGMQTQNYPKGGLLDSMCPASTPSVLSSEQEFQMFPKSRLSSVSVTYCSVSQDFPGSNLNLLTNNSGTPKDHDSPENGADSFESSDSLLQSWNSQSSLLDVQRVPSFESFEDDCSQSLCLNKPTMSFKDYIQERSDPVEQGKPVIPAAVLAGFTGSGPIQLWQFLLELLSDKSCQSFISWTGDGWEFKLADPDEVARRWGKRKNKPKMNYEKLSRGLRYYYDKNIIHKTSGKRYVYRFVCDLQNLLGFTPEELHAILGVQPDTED
Procedure, shortened: (§1)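 After expression in yeast as GST fusions, human transcription factors were bound to glutathione beads, DNA-barcoded and mixed with a tag-only sample. The pools were incubated with 200 nmole of a 16-mer random double-stranded DNA library in Tris/NaCl/DTT/glycerol buffer (30 min, room temperature), washed and crosslinked with 0.1% formaldehyde. Proximity ligation with BsaI/T4 ligase ran for 1 h at 37 °C, before PCR amplification and sequencing on an Illumina NextSeq500. Binding signal is a hexamer's read frequency for a factor divided by its frequency for the tag-only sample.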

Point of comparison: CCTGAC, binding signal 1.56 fold enrichment (6-mer frequency, TF over GST control). Against it:
- GGACCT — lower, 1.41 fold enrichment (6-mer frequency, TF over GST control)
- GAATAA — lower, 1.09 fold enrichment (6-mer frequency, TF over GST control)
- TATGCT — lower, 1.29 fold enrichment (6-mer frequency, TF over GST control)
- TCTCTA — lower, 1.22 fold enrichment (6-mer frequency, TF over GST control)
- ATTCTC — lower, 1.19 fold enrichment (6-mer frequency, TF over GST control)
- ACTCCG — lower, 1.46 fold enrichment (6-mer frequency, TF over GST control)
- ACACTT — higher, 1.76 fold enrichment (6-mer frequency, TF over GST control)
- CTTTAT — lower, 1.29 fold enrichment (6-mer frequency, TF over GST control)
- GCTTCT — lower, 1.5 fold enrichment (6-mer frequency, TF over GST control)
- CTTCGG — lower, 1.48 fold enrichment (6-mer frequency, TF over GST control)
- TTATTT — lower, 1.41 fold enrichment (6-mer frequency, TF over GST control)
- ATCCCT — lower, 1.23 fold enrichment (6-mer frequency, TF over GST control)
- TTTGCT — lower, 1.32 fold enrichment (6-mer frequency, TF over GST control)
- ACCTGC — lower, 1.5 fold enrichment (6-mer frequency, TF over GST control)
- TATCCG — higher, 2.55 fold enrichment (6-mer frequency, TF over GST control)
- TTAAAG — lower, 1.19 fold enrichment (6-mer frequency, TF over GST control)
- TTCTGA — lower, 1.43 fold enrichment (6-mer frequency, TF over GST control)
- ACAAAT — lower, 1.16 fold enrichment (6-mer frequency, TF over GST control)
- ACAGCT — lower, 1.12 fold enrichment (6-mer frequency, TF over GST control)

target: T2, SPDEF (Homo sapiens, UniProt O95238 1-335); assay: as above; settings: protein: recombinant; tags: N-terminal GST; dsDNA, one strand shown
T2 sequence: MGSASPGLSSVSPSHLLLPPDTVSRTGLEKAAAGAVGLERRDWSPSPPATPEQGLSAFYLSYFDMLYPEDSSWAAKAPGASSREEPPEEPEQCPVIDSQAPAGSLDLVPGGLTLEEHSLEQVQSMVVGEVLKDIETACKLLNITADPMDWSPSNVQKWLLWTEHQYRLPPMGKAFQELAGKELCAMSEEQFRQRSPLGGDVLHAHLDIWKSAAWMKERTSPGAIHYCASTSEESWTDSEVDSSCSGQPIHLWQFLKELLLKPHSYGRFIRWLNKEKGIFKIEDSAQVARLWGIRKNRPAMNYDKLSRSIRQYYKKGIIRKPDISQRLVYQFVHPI
Procedure, shortened: as §1

Point of comparison: ACAAAT, binding signal 1.1 fold enrichment (6-mer frequency, TF over GST control). Against it:
- TTACAC — higher, 1.23 fold enrichment (6-mer frequency, TF over GST control)
- TATATC — higher, 2.19 fold enrichment (6-mer frequency, TF over GST control)
- TAAAAT — higher, 1.14 fold enrichment (6-mer frequency, TF over GST control)
- CCATAA — higher, 1.12 fold enrichment (6-mer frequency, TF over GST control)
- AACCCT — higher, 1.17 fold enrichment (6-mer frequency, TF over GST control)
- AATCTG — higher, 1.37 fold enrichment (6-mer frequency, TF over GST control)
- TTTTAT — higher, 1.22 fold enrichment (6-mer frequency, TF over GST control)
- TTTCGA — higher, 1.34 fold enrichment (6-mer frequency, TF over GST control)
- CTTAGT — higher, 1.2 fold enrichment (6-mer frequency, TF over GST control)
- CATCCT — higher, 2.33 fold enrichment (6-mer frequency, TF over GST control)
- ATCCTG — higher, 2.47 fold enrichment (6-mer frequency, TF over GST control)
- ACTACG — higher, 1.27 fold enrichment (6-mer frequency, TF over GST control)
- TTCGAA — higher, 1.17 fold enrichment (6-mer frequency, TF over GST control)
- AACCTT — higher, 1.29 fold enrichment (6-mer frequency, TF over GST control)
- TACCTT — higher, 1.39 fold enrichment (6-mer frequency, TF over GST control)
- CCTTCC — higher, 2.44 fold enrichment (6-mer frequency, TF over GST control)
- CTTATC — higher, 1.23 fold enrichment (6-mer frequency, TF over GST control)
- CCTACG — higher, 1.41 fold enrichment (6-mer frequency, TF over GST control)
- TACATG — higher, 1.21 fold enrichment (6-mer frequency, TF over GST control)
- CTGCGA — higher, 1.37 fold enrichment (6-mer frequency, TF over GST control)
- GGACCT — higher, 1.53 fold enrichment (6-mer frequency, TF over GST control)
- GAATAA — lower, 1.09 fold enrichment (6-mer frequency, TF over GST control)
- TATGCT — higher, 1.36 fold enrichment (6-mer frequency, TF over GST control)
- TCTCTA — higher, 1.24 fold enrichment (6-mer frequency, TF over GST control)
- ATTCTC — higher, 1.19 fold enrichment (6-mer frequency, TF over GST control)
- ACTCCG — higher, 1.59 fold enrichment (6-mer frequency, TF over GST control)
- ACACTT — higher, 1.61 fold enrichment (6-mer frequency, TF over GST control)
- CTTTAT — higher, 1.14 fold enrichment (6-mer frequency, TF over GST control)
- GCTTCT — higher, 1.34 fold enrichment (6-mer frequency, TF over GST control)
- CTTCGG — higher, 1.36 fold enrichment (6-mer frequency, TF over GST control)
- TTATTT — higher, 1.19 fold enrichment (6-mer frequency, TF over GST control)
- CCTGAC — higher, 1.51 fold enrichment (6-mer frequency, TF over GST control)
- ATCCCT — higher, 1.41 fold enrichment (6-mer frequency, TF over GST control)
- TTTGCT — higher, 1.16 fold enrichment (6-mer frequency, TF over GST control)
- ACCTGC — higher, 1.4 fold enrichment (6-mer frequency, TF over GST control)
- TATCCG — higher, 3.8 fold enrichment (6-mer frequency, TF over GST control)
- TTAAAG — higher, 1.12 fold enrichment (6-mer frequency, TF over GST control)
- TTCTGA — higher, 1.38 fold enrichment (6-mer frequency, TF over GST control)
- ACAGCT — lower, 1.02 fold enrichment (6-mer frequency, TF over GST control)

target: T3, ETV7 (Homo sapiens, UniProt Q9Y603 1-341); assay: as above; settings: protein: recombinant; tags: N-terminal GST; dsDNA, one strand shown
T3 sequence: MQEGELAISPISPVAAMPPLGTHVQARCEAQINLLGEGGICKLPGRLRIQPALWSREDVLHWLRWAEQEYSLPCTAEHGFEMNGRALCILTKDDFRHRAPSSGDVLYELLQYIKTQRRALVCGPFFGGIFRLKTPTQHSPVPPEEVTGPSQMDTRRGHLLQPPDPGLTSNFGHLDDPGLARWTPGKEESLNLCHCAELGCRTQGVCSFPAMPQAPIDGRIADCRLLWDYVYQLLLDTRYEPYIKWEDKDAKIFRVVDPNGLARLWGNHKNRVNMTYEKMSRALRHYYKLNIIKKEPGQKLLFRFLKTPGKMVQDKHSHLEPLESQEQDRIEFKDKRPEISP
Procedure, shortened: as §1

Point of comparison: CCTGAC, binding signal 1.46 fold enrichment (6-mer frequency, TF over GST control). Against it:
- TTACAC — lower, 1.19 fold enrichment (6-mer frequency, TF over GST control)
- TATATC — higher, 1.48 fold enrichment (6-mer frequency, TF over GST control)
- TAAAAT — lower, 1.17 fold enrichment (6-mer frequency, TF over GST control)
- CCATAA — lower, 1.15 fold enrichment (6-mer frequency, TF over GST control)
- AACCCT — lower, 1.24 fold enrichment (6-mer frequency, TF over GST control)
- AATCTG — the same, 1.46 fold enrichment (6-mer frequency, TF over GST control)
- TTTTAT — lower, 1.34 fold enrichment (6-mer frequency, TF over GST control)
- TTTCGA — lower, 1.29 fold enrichment (6-mer frequency, TF over GST control)
- CTTAGT — lower, 1.07 fold enrichment (6-mer frequency, TF over GST control)
- CATCCT — higher, 1.5 fold enrichment (6-mer frequency, TF over GST control)
- ATCCTG — higher, 1.51 fold enrichment (6-mer frequency, TF over GST control)
- ACTACG — lower, 1.4 fold enrichment (6-mer frequency, TF over GST control)
- TTCGAA — lower, 1.26 fold enrichment (6-mer frequency, TF over GST control)
- AACCTT — lower, 1.29 fold enrichment (6-mer frequency, TF over GST control)
- TACCTT — lower, 1.37 fold enrichment (6-mer frequency, TF over GST control)
- CCTTCC — higher, 2.45 fold enrichment (6-mer frequency, TF over GST control)
- CTTATC — lower, 1.1 fold enrichment (6-mer frequency, TF over GST control)
- CCTACG — higher, 1.49 fold enrichment (6-mer frequency, TF over GST control)
- TACATG — lower, 1.25 fold enrichment (6-mer frequency, TF over GST control)
- CTGCGA — lower, 1.26 fold enrichment (6-mer frequency, TF over GST control)
- GGACCT — lower, 1.34 fold enrichment (6-mer frequency, TF over GST control)
- GAATAA — lower, 1.07 fold enrichment (6-mer frequency, TF over GST control)
- TATGCT — lower, 1.32 fold enrichment (6-mer frequency, TF over GST control)
- TCTCTA — lower, 1.34 fold enrichment (6-mer frequency, TF over GST control)
- ATTCTC — lower, 1.23 fold enrichment (6-mer frequency, TF over GST control)
- ACTCCG — lower, 1.4 fold enrichment (6-mer frequency, TF over GST control)
- ACACTT — higher, 1.78 fold enrichment (6-mer frequency, TF over GST control)
- CTTTAT — lower, 1.31 fold enrichment (6-mer frequency, TF over GST control)
- GCTTCT — lower, 1.43 fold enrichment (6-mer frequency, TF over GST control)
- CTTCGG — lower, 1.39 fold enrichment (6-mer frequency, TF over GST control)
- TTATTT — the same, 1.46 fold enrichment (6-mer frequency, TF over GST control)
- ATCCCT — lower, 1.14 fold enrichment (6-mer frequency, TF over GST control)
- TTTGCT — lower, 1.38 fold enrichment (6-mer frequency, TF over GST control)
- ACCTGC — higher, 1.48 fold enrichment (6-mer frequency, TF over GST control)
- TATCCG — higher, 2.1 fold enrichment (6-mer frequency, TF over GST control)
- TTAAAG — lower, 1.21 fold enrichment (6-mer frequency, TF over GST control)
- TTCTGA — lower, 1.19 fold enrichment (6-mer frequency, TF over GST control)
- ACAAAT — lower, 1.14 fold enrichment (6-mer frequency, TF over GST control)
- ACAGCT — lower, 1.21 fold enrichment (6-mer frequency, TF over GST control)
